PubChem BioAssay AID504652 (National Center for Advancing Translational Sciences (NCATS), 2011)
Among all 360,000 compounds or so, about 11,000 (3.1%) were called active. The sample as a whole holds a higher share of actives than the screen did. Values without a mark were called inactive. Rule as the data show it: active = activity change below about -30%; inactive = the rest.

These compounds were tested against D(1A) dopamine receptor (Homo sapiens) (UniProt P21728) (assay: Antagonist of Human D 1 Dopamine Receptor: qHTS). Settings: HEK293 TREx D1 cells, calcium flux, dopamine EC80; at 10 µM; hits give low values.
D(1A) dopamine receptor (Homo sapiens), sequence (P21728 whole entry, looked up): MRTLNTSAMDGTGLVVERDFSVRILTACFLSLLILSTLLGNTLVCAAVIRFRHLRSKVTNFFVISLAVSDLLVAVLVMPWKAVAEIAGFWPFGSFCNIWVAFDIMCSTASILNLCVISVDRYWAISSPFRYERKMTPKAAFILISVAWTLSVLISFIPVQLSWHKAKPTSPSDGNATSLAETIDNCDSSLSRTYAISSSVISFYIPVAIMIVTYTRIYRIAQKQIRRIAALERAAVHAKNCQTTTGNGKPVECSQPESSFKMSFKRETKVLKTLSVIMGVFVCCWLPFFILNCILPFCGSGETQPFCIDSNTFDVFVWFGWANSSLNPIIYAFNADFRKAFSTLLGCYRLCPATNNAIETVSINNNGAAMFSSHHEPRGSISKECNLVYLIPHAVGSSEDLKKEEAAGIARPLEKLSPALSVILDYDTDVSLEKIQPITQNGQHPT
Text: Dopamine receptors (DARs) are involved in the etiology and/or therapy of a number of neuropsychiatric and endocrine disorders. For instance, all receptor-based antiparkinsonian drugs work via stimulating the […] DAR subtype whereas all FDA-approved antipsychotic agents are antagonists of this receptor. […] There are three different types of allosteric modulators that we are seeking, two of which will stimulate or augment receptor signaling, allosteric agonists and potentiators, while the third, allosteric antagonists, will attenuate receptor signaling. The present primary screening assay measures compound antagonism after an EC80 addition of dopamine by tracking calcium flux in a […], inducible Hek293 Trex D1 cell line. NIH Chemical Genomics Center [NCGC] NIH Molecular Libraries Probe Centers Network [MLPCN] MLPCN Grant: NS064831-01 Assay Submitter (PI): David Sibley
Freshly passaged cells are plated in 1536 well black, clear bottom plates at a density of 4000 cells/well in 3 ul of complete media containing 1x tetracycline inducer. After an overnight incubation at 30 C in 5% CO2, cells are loaded with 2 ul of the no wash Calcium Assay Kit (ABD Bioquest) and incubated at room temperature for 30 to 90 minutes. Agonist read: A 10 cycle (1 second/cycle) baseline measurement is taken and then the FDSS online 1536 pintool delivers 23 nl of compound library (as well as dopamine controls) to the plate. The plate is measured for kinetically at 1 cycle/sec for 180 seconds. Following the 180 second read, 1 ul of an EC80 (negative modulation assay) is delivered by an onboard pipette head. Measurements are taken kinetically for an additional 180 seconds.
% is scaled to controls: 0 for no effect and ±100 for the full control effect.

Row | Compound | activity change, negative = inhibition
1 | Cc1ccc(NC(=O)N(Cc2ccc3c(c2)OCO3)C2CCN(Cc3ccccc3)CC2)cc1F | 2.05%
2 | Cc1nn(-c2ccccc2)c(C)c1NC(=O)COC(=O)Cc1ccccc1 | -0.424%
3 | CNC(=O)O/N=C(\N)Cc1csc2ccccc12 | -21.2%
4 | COC(=O)C1=C(c2ccc3ccccc3c2)C[C@@H]2CC[C@H]1N2C(=O)NCCO | -40.5% (active)
5 | CCOCCc1c(O)[nH]c(=S)[nH]c1=O | -33.1% (active)
6 | COc1ccccc1N=C1SCCCN1C | -10.1%
7 | OC(Cn1c2ccccc2c2ccccc21)C[n+]1ccccc1 (stereo not drawn) | 13.9%
8 | CC(Cc1ccccc1)NCCC(c1ccccc1)c1ccccc1 (stereo not drawn) | 15.9%
9 | O=c1[nH]c(=S)n(C2CC2)c(O)c1/C=N/N1CCOCC1 | -3.33%
10 | CCc1ccc(OCC(=O)N2CCN(CC(=O)Nc3ccccc3Cl)CC2)cc1 | -5.54%
11 | CC1=CC(=Cc2sc3ccccc3[n+]2C)C=C(C)O1 | -35.2% (active)
12 | CCN1CCN(c2ccc([N+](=O)[O-])cc2C#N)CC1 | 1.99%
13 | CCc1nc2ccccc2c(=O)n1-c1cccc(OC)c1 | 2.19%
14 | CN1CCc2cc3c(cc2[C@H]1[C@@H]1OC(=O)c2c1ccc1c2OCO1)OCO3 | -19.5%
15 | O=C(Nc1ccc(Cl)cc1C(=O)c1ccccc1)c1cc(Cl)cc(Cl)c1 | 23.8%
16 | C/C(CCc1c[nH]c2ccccc12)=N\O | 1.61%
17 | O=C(CCN1CCCCC1)NCC(=O)Nc1ccc(Br)cc1C(=O)c1ccccc1 | -20.3%
18 | Cc1cc(C(=O)OCC(=O)Nc2c(F)cccc2F)c(C)n1C1CC1 | 2.31%
19 | COc1ccc(C2NCc3ccc4c(c3-n3cccc32)OCO4)cc1OC (stereo not drawn) | -8.31%
20 | CC(C)c1ccc(OCC(=O)N2CCN(C)CC2)c(Br)c1 | -34.7% (active)
21 | O=C(CCNS(=O)(=O)c1ccccc1)Nc1ccc(Cl)cc1C(=O)c1ccccc1 | -6.99%
22 | Cc1ccc(-c2cc(C(=O)N3CCC4(CC3)OCCO4)no2)cc1 | -7.04%

Row | Compound | activity change, negative = inhibition
23 | CCN1C(=O)C(=Cc2c(C)n(CC(=O)NCC3CCCO3)c3ccccc23)C(=O)N(CC)C1=S (stereo not drawn) | -0.95%
24 | NCC(O)c1ccc(O)cc1 (stereo not drawn) | -66.9% (active)
25 | COC(=O)C1=C(c2ccc(-c3ccccc3)c(F)c2)C[C@@H]2CC[C@H]1N2C(=O)NCc1ccc(F)cc1 | -0.711%
26 | COC(=O)C1=C(c2ccc(F)cc2F)C[C@@H]2CC[C@H]1N2C(=O)NC1CC1 | 25.8%
27 | CN1CCN(C(=S)SCC(=O)Nc2ccc(Cl)cc2C(=O)c2ccccc2)CC1 | -39.4% (active)
28 | CC(=NC1CCN(Cc2ccccc2)CC1)c1c(O)n(C)c(=O)n(C)c1=O | -0.272%
29 | O=C(NC(=S)N1C[C@H]2C[C@H](C1)c1cccc(=O)n1C2)c1ccc(F)cc1 | -0.512%
30 | O=C(CN1CCCCC1)Nc1ccc(Br)cc1C(=O)c1ccccc1Cl | -26.5%
31 | CC(C)c1ccc(-n2c(O)c(/C=N/N3CCOCC3)c(=O)[nH]c2=S)cc1 | 21.3%
32 | COc1ccc(CNCCc2c[nH]c3ccccc23)cc1OC | -8.11%
33 | Cc1cc(OCc2cc(C(=O)O)oc2C)c2c3c(c(=O)oc2c1)CCCC3 | 63%
34 | COc1ccccc1N=Nc1c(O)[nH]c(=S)[nH]c1=O | -9.34%
35 | CN(c1ccccc1)c1ccc([N+](=O)[O-])c2nonc12 | 0.138%
36 | CNC(=O)N(C)c1nnc(C(C)(C)C)s1 | 9.77%
37 | COC(=O)C1=C(c2cccc(OCc3ccccc3)c2)C[C@@H]2CC[C@H]1N2C(=O)NCc1ccc(Br)cc1 | -2.72%
38 | CC(C)(C)[C@]1(O)C[C@@H]2OC(=O)C[C@@]23C(=O)O[C@@H]2OC(=O)[C@H](O)[C@]213 | 0.221%
39 | NCCc1ccc(S(=O)(=O)F)cc1 | -35.8% (active)
40 | COC(=O)C1=C(c2ccc(C(C)=O)cc2)C[C@@H]2CC[C@H]1N2C(=O)NCCNC(C)=O | 24%
41 | Cc1ccc(C(C)C)c(OCC(=O)N2CCN(CC(=O)N3CCOCC3)CC2)c1 | 1.15%
42 | COC(=O)C1=C(c2ccc(F)cc2OCc2ccccc2)C[C@@H]2CC[C@H]1N2C(=O)NCc1ccc(Cl)cc1 | 12.1%
43 | Cn1cc(/C=C/c2nc3ccccc3c(=O)n2-c2ccccc2)c2ccccc21 | 11%
